Assay [1] can be described thus: NCI Yeast Anticancer Drug Screen. Data for the rad50 strain (AID 155).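 Note: 0% = growth of vehicle-only cultures of the same strain.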 The note with it: S. cerevisiae rad50 strain growth inhibition; at 50.0 µM; hits give high values. The method in brief: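 Relative growth inhibition (compound vs vehicle) was measured in yeast with a defined repair-gene alteration.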
A short description of assay [2]: NCI Yeast Anticancer Drug Screen. Data for the mec2-1 strain (AID 157). The note with it: S. cerevisiae mec2-1 strain, at 50.0 µM, hits give high values. The method in brief:
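Compounds were applied to mec2-1 yeast cells. Their growth was then compared with that of vehicle-treated cultures to give growth inhibition.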

A short description of assay [3]: NCI Yeast Anticancer Drug Screen. Data for the sgs1 mgt1 strain (AID 161).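 Note: 0% = growth of cultures given vehicle only.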 The note with it: S. cerevisiae sgs1 mgt1 strain, at 50.0 µM, hits give high values. In a few lines: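 This yeast growth screen uses a strain with defined DNA-repair lesions; compound-treated growth is compared with vehicle-treated growth.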
Assay [4] can be described thus: NCI Yeast Anticancer Drug Screen. Data for the cln2 rad14 strain (AID 165).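 Note: 0% = growth equal to vehicle treated cultures.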 The note with it: S. cerevisiae cln2 rad14 strain, at 50.0 µM, hits give high values. The method in brief:
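Strain: cln2 rad14 yeast, altered in cell cycle control and DNA damage repair. Read-out: growth inhibition vs vehicle.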

Assay [5] in a line: NCI Yeast Anticancer Drug Screen. Data for the bub3 strain (AID 167). The note with it: S. cerevisiae bub3 mutant strain, at 50.0 µM, hits give high values. In a few lines:
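Screening used yeast with an engineered genetic alteration affecting cell cycle control. Compound-exposed cultures were compared with vehicle cultures, and reduced growth was taken as inhibition.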

Assay [6] in a line: NCI Yeast Anticancer Drug Screen. Data for the mlh1 rad18 strain (AID 175). The note with it: S. cerevisiae mlh1 rad18 strain growth inhibition; at 50.0 µM; hits give high values. In a few lines:
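A repair-deficient yeast strain is exposed to test compound, and growth is scored relative to vehicle-treated controls.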

Molecules are shown by their SMILES. This is part of a sample that, as a whole, favours compounds with a hit. Of some 79,000 tested, about 15% had one in any assay. Values without a mark were called inactive. Activity calls are given as the source filed them. Cut-off read from the data, not from the text of the source: active = growth inhibition above about 70%; inactive = the rest.

In the case of `CCCNC(=S)NN1C2CSC1CS2`, the growth inhibition in assay [1] is 3.15%; in assay [2] it was 14.9%; in assay [3] it was -1.35%; in assay [4] it was -33.2%; in assay [5], -23.9%; in assay [6] it was -0.4%.
Take `O=C(O)C(Br)C(Br)C(=O)Nc1ccc(F)cc1` (stereo not given): the growth inhibition in assay [1] is 99.7% (active); in assay [2], 99.7% (active); in assay [3], 99.7% (active); in assay [4] it was 98.3% (active); in assay [5], 99.7% (active); in assay [6] it was 99.3% (active).
On to `CO[C@@H]1C=C[C@@]23c4cc5c(cc4CN(C[C@@H]2O)[C@H]3C1)OCO5`, for which the growth inhibition in assay [1] is 3.95%; in assay [2], -26.1%; in assay [3], -11.9%; in assay [4], 14.8%; in assay [5] it was -16.1%; in assay [6], -59.4%.
As for `CCCCOC(=O)NCNC(=O)OCCCC`, the growth inhibition in assay [1] is 23.2%; in assay [2], -7.1%; in assay [3], -2.1%; in assay [4], -15%; in assay [5] it was 1.6%; in assay [6] it was 14.9%.
Take `O=[N+]([O-])c1ccc(S(=O)(=O)c2ccc(NCN3CCCCC3)cc2)cc1`: the growth inhibition in assay [1] was 25.1%; in assay [2] it was 6.2%; in assay [3] it was 26.9%; in assay [4], -3.95%; in assay [5], 13.7%; in assay [6], 17.6%.
On to `CC(=O)Oc1ccc(-c2c3ccccc3cc3c2ccc2ccccc23)cc1`, for which the growth inhibition was 1.75% in assay [1]; -10.4% in assay [2]; -9.85% in assay [3]; -5.05% in assay [4]; -2.7% in assay [5]; -28.3% in assay [6].
Regarding `O=C(c1ccccc1Cl)N1CCN(c2ccccc2)CC1`, the growth inhibition in assay [1] is 12.9%; in assay [2] it was -3.4%; in assay [3], 0%; in assay [4], -28.5%; in assay [5], 9.55%; in assay [6], -6.85%.
On to `Cc1ccc2c(c1)C(C)CC2(C)C` (stereo not given), for which the growth inhibition in assay [1] was 1.8%; in assay [2], -6.55%; in assay [3], -4.6%; in assay [4], 3.65%; in assay [5] it was 8.95%; in assay [6], 2.15%.
Consider `COC(=O)C1C(C)(C(=O)OC)N=NC1(c1ccccc1)c1ccccc1` (stereo not given), for which the growth inhibition in assay [1] is 7.85%; in assay [2], -1.05%; in assay [3] it was -7.55%; in assay [4], 16%; in assay [5], 19.8%; in assay [6] it was -3.4%.
As for `Cc1ccc2cccnc2c1`, the growth inhibition in assay [1] was 21.9%; in assay [2] it was -4.6%; in assay [3], -0.95%; in assay [4], 11.2%; in assay [5], 2.85%; in assay [6], 5%.
Consider `CCCCOP(=O)(OCCCC)/C(C#N)=C/c1ccco1`, for which the growth inhibition in assay [1] is -67.7%; in assay [2] it was -65.6%; in assay [3], -50.1%; in assay [4], -42.1%; in assay [5] it was -29.8%; in assay [6], -79.4%.
Turning to `CC(O)(C(=O)O)C(NC(=O)c1ccccc1)C(=O)O` (stereo not given), the growth inhibition is 12.2% in assay [1]; 6.2% in assay [2]; -2.5% in assay [3]; 6.3% in assay [4]; 11.1% in assay [5]; 2.45% in assay [6].
With `C=CCOC(=O)C(CC=C)C(C)=O` (stereo not given), the growth inhibition in assay [1] is 3.3%; in assay [2] it was -21.9%; in assay [3], -17.1%; in assay [4], -5.05%; in assay [5], -19.8%; in assay [6], -11.4%.
On to `S=C1NC(c2ccccc2)Nc2ccccc21` (stereo not given), for which the growth inhibition in assay [1] is 6.5%; in assay [2], 15.9%; in assay [3], -5.5%; in assay [4], -40.3%; in assay [5] it was -12.9%; in assay [6] it was 3.75%.
Turning to `CC(=O)C1=C(C)NC2C=CC=CN12` (stereo not given), the growth inhibition in assay [1] was 3.95%; in assay [2], -6.9%; in assay [3], 15.5%; in assay [4], 17.9%; in assay [5], 7.3%; in assay [6] it was 12.9%.
Consider `CC1=C(O[Si](C(C)C)(C(C)C)C(C)C)C2CC1(OS(=O)(=O)C(F)(F)F)[C@H]1C(=O)N(c3ccccc3)C(=O)[C@@H]21` (stereo not given in full), for which the growth inhibition in assay [1] was -4.8%; in assay [2] it was -11.4%; in assay [3], 0.3%; in assay [4], 17.4%; in assay [5], 5.2%; in assay [6], -20.9%.
As for `CCOC(=O)c1c(C(C)=O)cnc2c(C#N)cnn12`, the growth inhibition in assay [1] was -1.15%; in assay [2], -1.55%; in assay [3], -4.95%; in assay [4] it was 41%; in assay [5], 0.6%; in assay [6] it was -10.9%.
With `C=C(C)COCc1ccc(C(C)(C)CC(C)(C)C)cc1`, the growth inhibition in assay [1] is -14.6%; in assay [2] it was -10.3%; in assay [3], -9.85%; in assay [4], -23.5%; in assay [5], -15.4%; in assay [6] it was 1.55%.
In the case of `COc1cc2c(c(OC)c1OC)-c1ccc(S(C)(=O)=O)c(=O)cc1[C@@H](NC(C)=O)CC2`, the growth inhibition in assay [1] was 3.25%; in assay [2], -7.1%; in assay [3], 3.2%; in assay [4], 4.7%; in assay [5], -35%; in assay [6] it was -44.4%.
In the case of `C[n+]1c(/C=C\c2ccc(O)cc2)cc(C(N)=O)c2ccccc21`, the growth inhibition in assay [1] is 19.2%; in assay [2], 11.8%; in assay [3], 17.1%; in assay [4] it was 2.6%; in assay [5], 3.65%; in assay [6], 7.7%.

These data come from PubChem BioAssay (NCI).
